Experimental data: PubChem BioAssay (NCI)
About 79,000 compounds went through this panel and 15% of them were active in at least one assay; those are over-represented in the sample as a whole. Activity calls are given as the source filed them. No stated cut-off is given here; in the data, active means growth inhibition above about 70%; inactive means the rest.

Key:
[1] = NCI Yeast Anticancer Drug Screen. Data for the rad50 strain (AID 155);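 further: 0% = growth of vehicle-only cultures of the same strain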; conditions: S. cerevisiae rad50 strain growth inhibition; at 50.0 µM; stronger effect = higher value
Outline: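 DNA repair mutant yeast, compound exposure, growth read-out; inhibition is taken relative to vehicle.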

[2] = NCI Yeast Anticancer Drug Screen. Data for the mec2-1 strain (AID 157); conditions: S. cerevisiae mec2-1 strain, at 50.0 µM, stronger effect = higher value
Outline: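 Compounds were applied to mec2-1 yeast cells. Their growth was then compared with that of vehicle-treated cultures to give growth inhibition.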

[3] = NCI Yeast Anticancer Drug Screen. Data for the sgs1 mgt1 strain (AID 161);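 further: 0% = growth of cultures given vehicle only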; conditions: S. cerevisiae sgs1 mgt1 strain, at 50.0 µM, stronger effect = higher value
Outline: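 Yeast cells carrying a defined DNA-repair defect were exposed to test compounds. Growth inhibition was measured relative to vehicle-treated controls.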

[4] = NCI Yeast Anticancer Drug Screen. Data for the cln2 rad14 strain (AID 165);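 further: 0% = growth equal to vehicle treated cultures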; conditions: S. cerevisiae cln2 rad14 strain, at 50.0 µM, stronger effect = higher value
Outline: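 Strain: cln2 rad14 yeast, altered in cell cycle control and DNA damage repair. Read-out: growth inhibition vs vehicle.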

[5] = NCI Yeast Anticancer Drug Screen. Data for the bub3 strain (AID 167); conditions: S. cerevisiae bub3 mutant strain, at 50.0 µM, stronger effect = higher value
Outline: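 In this screen, a yeast mutant lacking normal mitotic checkpoint function is challenged with compound. Relative growth versus vehicle gives the inhibition value.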

[6] = NCI Yeast Anticancer Drug Screen. Data for the mlh1 rad18 strain (AID 175); conditions: S. cerevisiae mlh1 rad18 strain growth inhibition; at 50.0 µM; stronger effect = higher value
Outline: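 A repair-deficient yeast strain is exposed to test compound, and growth is scored relative to vehicle-treated controls.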

Measured: growth inhibition

OC1(c2ccccc2)C(c2ccccc2)=C(c2ccccc2)C(c2ccc(CCCCCCCCc3ccc(C4=C(c5ccccc5)C(O)(c5ccccc5)C(c5ccccc5)=C4c4ccccc4)cc3)cc2)=C1c1ccccc1 (configuration not stated)
inactive: [1] -20.4% | [2] -3.95% | [3] -7.5% | [4] -28.1% | [5] -23.6% | [6] -9.15%

N#CC(NCc1ccccc1)c1ccccc1 (configuration not stated)
inactive: [1] 67.7% | [2] 43% | [3] 14.3% | [4] -17.1% | [5] 22.2% | [6] 19.8%

C[C@@H]1S[C@H](c2c(F)cccc2Cl)n2c1nc1ccccc12
inactive: [5] 68.2%
active: [1] 78.7% | [2] 82.7% | [3] 86.6% | [4] 82.2% | [6] 78.1%

CC1C=CC(C(=O)Nc2ccc(Cl)c(Cl)c2)N1C (configuration not stated)
inactive: [1] 1% | [2] 12.2% | [3] 7.6% | [4] -33.9% | [5] -11.9% | [6] 2.75%

CCc1nc(Nc2cccc(Cl)c2)c2cnn(-c3ccccc3)c2n1
inactive: [1] -11.2% | [2] -8.35% | [3] -4.35% | [4] -48.4% | [5] 14.7% | [6] -6.85%

CN1CCN(C(=S)N(C(=O)c2ccco2)c2ccccc2)CC1
inactive: [1] -57.8% | [2] -44.3% | [3] -22.6% | [4] -2.4% | [5] -0.1% | [6] -37.9%

CCOC(=O)/C(C#N)=C\Nc1ccc(C)cc1
inactive: [1] -0.85% | [2] -26.6% | [3] -7.95% | [4] -2.55% | [5] -12.1% | [6] -8.75%

O=S(=O)(O)c1cc2nonc2c2ccccc12
inactive: [1] 2.75% | [2] -0.85% | [3] 12.9% | [4] 9.25% | [5] 0.9% | [6] -2.6%

O=C1c2cccc(O)c2C(=O)c2c(OC3OC(CO)C(OC4OC(CO)C(O)C(O)C4O)C(O)C3O)cccc21 (configuration not stated)
inactive: [2] 36.2% | [3] 32.5% | [4] -5.55% | [5] 4.15% | [6] 31.4%
active: [1] 94.2%

CN(C)c1nc(OC2C(C(O)CO)OC3OC(C)(C)OC32)nc(N(C)C)n1 (configuration not stated)
inactive: [1] 31.1% | [2] -11.7% | [3] 6.15% | [4] 18% | [5] -1.05% | [6] -0.65%

COC1=C(O)C(=O)C(OC)=C(O)C1=O
inactive: [1] -19.5% | [2] -8.65% | [3] -13.5% | [4] -1.4% | [5] 9.75% | [6] -19.6%

CCC(C)C(N)C1=NC(C(=O)NC(CC(C)C)C(=O)NC(CCC(=O)O)C(=O)NC(C(=O)NC2CCCCNC(=O)C(CC(N)=O)NC(=O)C(CC(=O)O)NC(=O)C(Cc3cnc[nH]3)NC(=O)C(Cc3ccccc3)NC(=O)C(C(C)CC)NC(=O)C(CCCN)NC2=O)C(C)CC)CS1 (configuration not stated)
inactive: [1] 12.9% | [2] -24.9% | [3] 0.2% | [4] 25.6% | [5] -15.2% | [6] -7.3%

C=CCCCCCCCCCCC
inactive: [1] -11.3% | [2] -11.2% | [3] -14.1% | [4] 11.7% | [5] 1.95% | [6] -4.9%

CC1CCc2nc(N)sc2C1 (configuration not stated)
inactive: [1] 14.4% | [2] 11.9% | [3] 18.9% | [4] 8.35% | [5] 1.1% | [6] 5.9%

O=C1NC(=S)S/C1=C\c1c(Cl)cccc1Cl
inactive: [1] 56.9% | [2] 19% | [3] 61.1% | [4] 16.9% | [5] 27.9% | [6] 60.4%

Clc1ccccc1/C=C/c1ccnnc1
inactive: [1] 15.8% | [2] 18.6% | [3] -3.65% | [4] 7% | [5] 1.35% | [6] 12.8%

COC(=O)[C@@H]1Cc2ccc(OC)c(c2)OCCC(=O)N1
inactive: [1] -37% | [2] 0% | [3] 21.7% | [4] -2.95% | [5] -13% | [6] -12.2%

CN(C)C(=O)OCC1COc2ccccc2O1 (configuration not stated)
inactive: [1] 15% | [2] -23.6% | [3] -23.1% | [4] -70.2% | [5] -11.1% | [6] -12.6%

CCN(CC)C(=S)N1C(=O)C2C3CCC(O3)C2C1=O (configuration not stated)
inactive: [1] 19.1% | [2] 11.9% | [3] 13.2% | [4] 6.75% | [5] 28.2% | [6] -11.2%

O=C(NN1C(=O)C(Cl)C1c1cccc([N+](=O)[O-])c1)c1ccccc1O (configuration not stated)
inactive: [1] -17.4% | [2] -26.1% | [3] -37.5% | [4] 1.1% | [5] -27.1% | [6] -25.1%

O=C(O)c1ccc(CSc2ccccc2C(=O)O)cc1
inactive: [1] 16.4% | [2] -16.6% | [3] -6.95% | [4] 15.4% | [5] -14.7% | [6] 33.8%

O=C1CCC(C2(O)c3ccccc3-c3ccccc32)C(=O)N1 (configuration not stated)
inactive: [1] -20.7% | [2] -16.1% | [3] -22.3% | [4] 22.4% | [5] 4.65% | [6] 1.4%

Cc1ccccc1NC(=O)C(=O)CC(=O)c1sc(Nc2ccccc2[N+](=O)[O-])nc1C
inactive: [1] 8.8% | [2] -7.45% | [3] -7.4% | [4] -10.3% | [5] -0.3% | [6] -2.9%

CN(C)C(=O)C(NCCO)c1ccccc1 (configuration not stated)
inactive: [1] -12.6% | [2] -20.4% | [3] -11.2% | [4] -27.8% | [5] 14% | [6] 0.3%

CCOC(=O)C(C#N)(C1C=CCC1)C1C=CCC1 (configuration not stated)
inactive: [1] -1.9% | [2] -0.1% | [3] 14.3% | [4] 43.9% | [5] 46.3% | [6] 13.3%

CSCCCNC(=O)NS(=O)(=O)c1ccc(C)cc1
inactive: [1] 6.55% | [2] -1.35% | [3] 8.95% | [4] 7.75% | [5] 6.6% | [6] 2.85%

CCOC(=O)CCC1(CCC(=O)OCC)c2ccccc2-c2ccccc21
inactive: [1] 3.65% | [2] 9% | [3] -1.85% | [4] -7.15% | [5] -3.75% | [6] 13%

CN(C)CCNc1ccc2ncn3c4ccccc4c(=O)c1c23
inactive: [1] 13.4% | [2] -0.35% | [3] -4.95% | [4] 27.1% | [5] -0.1% | [6] 46.5%

COc1ccccc1CO
inactive: [1] 0.85% | [2] -13.8% | [3] 3.85% | [4] 13.7% | [5] 13.8% | [6] -1.15%

CC1(C)CCC(C)(C)C1C(=O)NC(O)C(=O)O (configuration not stated)
inactive: [1] -21.4% | [2] 8.8% | [3] -33% | [4] -2.2% | [5] 3.25% | [6] -9.8%

CC(=O)C(CCC(=O)O)(CCC(=O)O)c1ccccc1
inactive: [1] 2% | [2] 21.6% | [3] 5.3% | [4] -49.4% | [5] 13.7% | [6] 20.2%

O=C1/C(=C\c2ccccc2)C2C3CCC(C3)C2/C1=C\c1ccccc1 (configuration not stated)
inactive: [1] -3.55% | [2] 0.55% | [3] 4.6% | [4] -63.8% | [5] 11.1% | [6] -17.4%

CCCCCCCCCCCCCCCC(=O)OCC(O)C1OC(=O)C(O)=C1O (configuration not stated)
inactive: [1] 28.1% | [2] -0.75% | [3] 4.6% | [4] 9.15% | [5] 24.2% | [6] 46.7%

CCN(CC)C(=O)c1ccccc1C
inactive: [1] 17.2% | [2] -2.65% | [3] -9.7% | [4] 6.7% | [5] -3.85% | [6] 0.45%

c1ccc2c(c1)CCCN2c1ncnc2ccccc12
inactive: [1] -10.2% | [2] -8.45% | [3] -2.8% | [4] -62.6% | [5] 15.6% | [6] -7.4%

CC(=O)OC1(C#N)CC2OC1C1N=NN(C(=O)OC(C)(C)C)C21 (configuration not stated)
inactive: [1] 18.2% | [2] 2.15% | [3] 4.8% | [4] 21.8% | [5] 16.1% | [6] 19.2%

Cc1ccc(S(=O)(=O)N2CCN(S(=O)(=O)c3ccc(C)cc3)COC2)cc1
inactive: [1] -1.1% | [2] -0.4% | [3] -5.15% | [4] -3.85% | [5] -1.6% | [6] -9.85%

Cc1c(-c2ccc3c(c2)OCO3)sc(N)c1C#N
inactive: [1] 5% | [2] -15.5% | [3] 12.2% | [4] 4.25% | [5] 20.6% | [6] -7.75%

Nc1[nH]c(=S)nc2nc3c(c(-c4ccccc4)c12)CCCC3
inactive: [1] -45.9% | [2] -13.5% | [3] 6.95% | [4] -3.05% | [5] -13.6% | [6] -14.4%

CCN(CC)CCN(C(=Nc1ccccc1)N1CCOCC1)c1ccccc1
inactive: [1] -19.8% | [2] -40.5% | [3] 3.6% | [4] -3.8% | [5] 4.8% | [6] -11.9%

Cc1cc2[nH]c3ccccc3n2c(=O)c1N=Nc1ccccc1
inactive: [1] 3.1% | [2] 4.65% | [3] 9.75% | [4] -14.3% | [5] 7.05% | [6] 15.8%

O=C1C=C(Nc2ccccc2C(=O)CC(=O)C(=O)Nc2ccc(Cl)cc2)c2ccccc2C1=O
inactive: [1] 5.05% | [2] 0.95% | [3] 6.9% | [4] -3.05% | [5] 42.5% | [6] 9.8%
